The text below walks through data of PubChem BioAssay.

Experiment [1] is described as follows: optical density shifts of acrAB sulA E. coli – strain DRC41, OD650, 48 h, E. coli filamentation inducer project, primary screen (AID 1152).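 Also: E. coli MC1000 strain DRC41 lacking acrAB efflux pump and sulA.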 The settings on record: higher = more signal, called active from +8 up or from −8 down.
Experiment [2] is described as follows: probe aLefty1 binding on compound microarray – biochemical, small-molecule microarray, 635/667 nm fluorescence, primary screen (AID 1153).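 Also: score merges spot fluorescence with signal-to-noise ratio from the scanned slide images.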 The settings on record: higher = more signal.
A short description of experiment [3]: plasmodial surface anion channel blockers, osmotic lysis – cell-based, P. falciparum Indochina, OD700, 1 h, primary screen (AID 1154). As to conditions: P. falciparum Indochina infected RBC osmotic lysis, higher = more signal, called active from +8 up or from −8 down.
Experiment [4] is described as follows: plasmodial surface anion channel blockers, osmotic lysis – cell-based, P. falciparum Indochina, OD700, 2 h, primary screen (AID 1155).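 Also: lysis reports solute entry through the parasite surface anion channel PSAC.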 The settings on record: P. falciparum Indochina infected erythrocytes, higher = more signal, called active from +8 up or from −8 down.
A short description of experiment [5]: changes in parasitized red cell lysis, either direction – P. falciparum Indochina, OD700, 3 h, PSAC antagonist project, primary screen (AID 1156). As to conditions: P. falciparum-infected erythrocytes, osmotic lysis, higher = more signal, called active from +8 up or from −8 down.
Experiment [6] can be described thus: plasmodial surface anion channel blockers, osmotic lysis – cell-based, P. falciparum Indochina, OD700, 18 h, primary screen (AID 1157). As to conditions: P. falciparum Indochina infected erythrocytes, osmotic lysis OD700, 18 h; higher = more signal, called active from +8 up or from −8 down.
Experiment [7] in a line: S6 kinase pathway phospho-S6 level changes – cell-based, A549, cytoblot, luminescence, serum-stimulated, primary screen (AID 1158).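 Also: serum-stimulated A549 lung adenocarcinoma cells; signal is phosphorylated S6 detected by cytoblot immunostaining with HRP secondary.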 As to conditions: 5 h, higher = more signal.
The target of experiment [8] is NADPH oxidase 2 (Homo sapiens) (UniProt P04839). As to the kind of experiment: compounds shifting NOX2 Amplex Red fluorescence – cell-based, HEK293-NOX2, PMA-stimulated, NOX inhibitor project, primary screen (AID 1159). Also: test concentration not given here. The settings on record: 45 min, higher = more signal, called active from +8 up or from −8 down.
Experiment [9] concerns the target NADPH oxidase 4 (Homo sapiens) (UniProt Q9NPH5). Put plainly: compounds shifting NOX4 Amplex Red fluorescence – cell-based, HEK293-NOX4, tetracycline-induced, NOX inhibitor project, primary screen (AID 1160). As to conditions: HEK293-NOX4, Amplex Red H2O2 fluorescence, 45 min; higher = more signal, called active from +8 up or from −8 down.
Experiment [10] concerns the target NADPH oxidase 5 (Homo sapiens) (UniProt Q96PH1). As to the kind of experiment: compounds shifting NOX5 Amplex Red fluorescence – cell-based, HEK293-NOX5, NOX inhibitor project, primary screen (AID 1161). The settings on record: HEK293-NOX5, ionomycin, 45 min, higher = more signal.
Experiment [11] is described as follows: compound effects on lung adenocarcinoma cell viability – A549, calcein-AM fluorescence, 48 h, basal, profiling panel (AID 1162). Also: test concentration not given here. As to conditions: higher = more signal.
The nature of experiment [12]: compound effects on differentiated 3T3-L1 adipocyte viability – cell-based, 3T3-L1 adipocytes, calcein-AM fluorescence, 48 h, basal, profiling panel (AID 1163). Also: test concentration not given here. The settings on record: 3T3-L1 adipocytes viability, higher = more signal.
The nature of experiment [13]: compound effects on hepatocellular carcinoma cell viability – HepG2, calcein-AM fluorescence, 48 h, basal, profiling panel (AID 1164). Also: test concentration not given here. As to conditions: higher = more signal.
Experiment [14] is described as follows: compound effects on multiple myeloma cell viability – MM1S, calcein-AM fluorescence, 48 h, basal, profiling panel (AID 1165). Also: test concentration not given here. As to conditions: higher = more signal.
The nature of experiment [15]: calcein-AM signal in unstimulated myeloma cells – cell-based, calcein-AM fluorescence, 48 h, PK04 Diversity Set, profiling panel (AID 1166).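 Also: cells grown under basal conditions without added stimulus; test concentration not given here.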 The settings on record: RPMI8226 myeloma viability, higher = more signal.
Experiment [16] can be described thus: JC-1 mitochondrial signal, unstimulated HepG2 cells – cell-based, JC-1 fluorescence, 24 h, 100 nL compound, profiling panel (AID 1167). Also: test concentration not given here. As to conditions: HepG2 mitochondrial potential, higher = more signal.
Experiment [17] can be described thus: JC-1 mitochondrial signal, unstimulated adipocytes – cell-based, JC-1 fluorescence, 3T3-L1 adipocytes, 24 h, 100 nL compound, profiling panel (AID 1168). Also: test concentration not given here. As to conditions: JC-1 mitochondrial fluorescence, higher = more signal, called active from +8 up or from −8 down.
Experiment [18] in a line: JC-1 mitochondrial signal, unstimulated myeloma cells – cell-based, JC-1 fluorescence, RPMI8226, 24 h, 100 nL compound, profiling panel (AID 1169). Also: test concentration not given here. The settings on record: JC-1 mitochondrial potential fluorescence, higher = more signal.
The nature of experiment [19]: JC-1 mitochondrial signal, unstimulated MM1S myeloma – cell-based, JC-1 fluorescence, 24 h, 100 nL compound, profiling panel (AID 1170). Also: test concentration not given here. The settings on record: MM1S mitochondrial potential, higher = more signal.
The nature of experiment [20]: resazurin metabolic signal in A549 cells – cell-based, resazurin fluorescence, 24 h, PK04 Diversity Set, profiling panel (AID 1171). Also: test concentration not given here. As to conditions: A549 viability, higher = more signal, called active from +8 up or from −8 down.

Activity calls are given as the source filed them.

Chain of NADPH oxidase 4 (Homo sapiens) (Q9NPH5 whole entry, looked up): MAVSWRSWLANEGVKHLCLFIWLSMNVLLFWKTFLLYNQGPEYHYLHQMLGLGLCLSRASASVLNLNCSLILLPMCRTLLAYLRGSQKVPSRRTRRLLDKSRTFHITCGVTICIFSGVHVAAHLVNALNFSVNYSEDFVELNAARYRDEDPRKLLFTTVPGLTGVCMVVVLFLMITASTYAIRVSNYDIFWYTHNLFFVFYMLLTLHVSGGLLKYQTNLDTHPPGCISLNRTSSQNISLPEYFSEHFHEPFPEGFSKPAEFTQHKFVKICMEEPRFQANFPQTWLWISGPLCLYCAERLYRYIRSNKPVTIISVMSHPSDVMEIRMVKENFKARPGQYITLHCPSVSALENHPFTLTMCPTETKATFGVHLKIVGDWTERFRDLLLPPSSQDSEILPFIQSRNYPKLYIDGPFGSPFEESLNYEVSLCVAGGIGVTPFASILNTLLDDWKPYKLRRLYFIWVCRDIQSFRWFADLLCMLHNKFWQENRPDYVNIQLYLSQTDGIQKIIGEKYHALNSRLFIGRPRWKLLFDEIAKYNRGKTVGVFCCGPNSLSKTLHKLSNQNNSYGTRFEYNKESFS
Chain of NADPH oxidase 5 (Homo sapiens) (Q96PH1 whole entry, looked up): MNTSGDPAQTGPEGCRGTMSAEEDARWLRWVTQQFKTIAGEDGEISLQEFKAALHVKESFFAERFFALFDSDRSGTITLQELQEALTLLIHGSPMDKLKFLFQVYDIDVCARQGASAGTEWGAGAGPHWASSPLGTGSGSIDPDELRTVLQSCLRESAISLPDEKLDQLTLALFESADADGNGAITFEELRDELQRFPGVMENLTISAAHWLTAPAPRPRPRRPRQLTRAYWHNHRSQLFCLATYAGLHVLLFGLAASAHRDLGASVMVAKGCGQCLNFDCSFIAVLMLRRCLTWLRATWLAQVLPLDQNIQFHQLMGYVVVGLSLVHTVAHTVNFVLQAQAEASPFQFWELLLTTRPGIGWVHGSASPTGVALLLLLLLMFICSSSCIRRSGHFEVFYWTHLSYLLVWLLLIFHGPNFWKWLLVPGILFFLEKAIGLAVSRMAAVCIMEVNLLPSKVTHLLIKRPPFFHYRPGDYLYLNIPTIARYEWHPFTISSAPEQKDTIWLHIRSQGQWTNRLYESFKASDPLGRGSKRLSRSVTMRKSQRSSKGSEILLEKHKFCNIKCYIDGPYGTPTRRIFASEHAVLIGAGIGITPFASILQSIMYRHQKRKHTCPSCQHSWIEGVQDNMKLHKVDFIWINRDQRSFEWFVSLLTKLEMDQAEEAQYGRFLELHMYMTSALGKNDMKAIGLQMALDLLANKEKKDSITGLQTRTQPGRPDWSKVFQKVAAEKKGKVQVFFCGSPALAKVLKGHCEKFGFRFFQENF
Chain of NADPH oxidase 2 (Homo sapiens) (P04839 whole entry, looked up): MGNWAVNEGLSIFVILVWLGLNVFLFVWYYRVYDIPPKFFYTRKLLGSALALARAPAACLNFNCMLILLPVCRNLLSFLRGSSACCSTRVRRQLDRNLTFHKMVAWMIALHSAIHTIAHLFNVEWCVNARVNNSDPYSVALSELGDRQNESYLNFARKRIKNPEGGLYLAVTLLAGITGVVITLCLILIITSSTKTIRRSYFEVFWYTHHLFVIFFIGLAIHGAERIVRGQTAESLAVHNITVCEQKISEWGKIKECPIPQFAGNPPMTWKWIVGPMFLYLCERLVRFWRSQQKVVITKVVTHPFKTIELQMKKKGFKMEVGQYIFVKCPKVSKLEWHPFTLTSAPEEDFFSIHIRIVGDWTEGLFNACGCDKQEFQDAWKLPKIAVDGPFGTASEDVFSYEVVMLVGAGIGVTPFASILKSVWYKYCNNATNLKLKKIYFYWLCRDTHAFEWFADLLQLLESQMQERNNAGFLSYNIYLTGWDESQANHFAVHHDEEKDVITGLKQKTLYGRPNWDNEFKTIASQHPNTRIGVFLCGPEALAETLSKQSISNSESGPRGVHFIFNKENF

In the case of `CCCC[C@@H]1C[C@H]1[C@@H](NC(=O)c1ccc(C(F)(F)F)cc1)c1ccc(C(=O)OC)cc1`, the z-score was -0.499 (inactive) in experiment [1]; 8.27 (active) in [3]; 0.851 (inactive) in experiment [4]; 0.512 (inactive) in experiment [5]; 0.422 (inactive) in [6]; -0.0327 in experiment [7]. The z-score in experiment [8] is -0.628 (inactive); in [9], 0.497 (inactive); in [10] it was 1.03; in experiment [11], -0.844; in experiment [12] it was -0.55; in experiment [13], -1.33. In addition, the z-score in experiment [14] was -1.97; in [15], -1.73; in experiment [16] it was -0.84; in experiment [17] it was 0.282 (inactive); in experiment [18], -0.167; in experiment [19], -1.72. In experiment [20], the z-score is 0.312 (inactive). This molecule displayed a composite z-score in experiment [2] of 0.375.

Take `COCCOC(=O)N1C(=O)[C@@]2(c3cc(C#CC4=CCCCC4)ccc31)[C@H](C(=O)N1CCN(c3ncccn3)CC1)[C@H]1C(=O)O[C@H](c3ccccc3)[C@H](c3ccccc3)N1[C@@H]2c1ccccc1OCCO`: the z-score in experiment [1] is 2.23 (inactive); in experiment [3], 1.65 (inactive); in experiment [4], 0.256 (inactive); in experiment [5], -0.634 (inactive); in experiment [6], -0.227 (inactive); in [7] it was 2.05. Also, the z-score in [8] is -0.241 (inactive); in [9], -2.24 (inactive); in experiment [10], -3.12; in experiment [11] it was -0.793; in [12], 1.36; in experiment [13], -0.435. Further, the z-score in [14] is -1.24; in experiment [15] it was -1.88; in experiment [16] it was -0.0311; in experiment [17], 10.6 (active); in [18], -0.645; in experiment [19], -1.47. Further, the z-score in experiment [20] was 0.738 (inactive). Moreover, the composite z-score in [2] was determined as 0.297.

Consider `C=C(C(=O)CC[C@@H](OC(C)=O)c1cccc(OCCO)c1)C(C)C`, for which the z-score is -0.369 (inactive) in [1]; 3.09 (inactive) in experiment [3]; -0.0769 (inactive) in experiment [4]; 1.38 (inactive) in experiment [5]; 0.0127 (inactive) in [6]; -0.78 in experiment [7]. Besides, the z-score was 0.825 (inactive) in experiment [8]; -1.12 (inactive) in experiment [9]; -1.05 in experiment [10]; -0.351 in experiment [11]; 0.0938 in [12]; -0.351 in [13]. Also, the z-score in experiment [14] was -1.54; in experiment [15], -0.0608; in experiment [16], -1.55; in experiment [17] it was 0.216 (inactive); in [18], 0.592; in [19], 0.484. Besides, in [20], the z-score was -0.326 (inactive). The molecule also displayed a composite z-score in experiment [2] of 0.11.

Regarding `COC(=O)[C@@]1(CCC(=O)OC(C)(C)C)N=C(c2ccc(OCCCO)cc2)O[C@H]1c1ccccc1CN=[N+]=[N-]`, the z-score was -0.0301 (inactive) in experiment [1]; 21.3 (active) in experiment [3]; 6.25 (inactive) in [4]; 0.765 (inactive) in experiment [5]; 1.4 (inactive) in [6]; -0.184 in experiment [7]. For the same molecule, the z-score in experiment [8] is -1.47 (inactive); in [9], -0.475 (inactive); in experiment [10], -0.802; in experiment [11], -1.06; in experiment [12], -1.3; in [13], -2.51. Also, the z-score is -3.2 in experiment [14]; -3.95 in [15]; -1.7 in experiment [16]; -0.472 (inactive) in [17]; -1.12 in experiment [18]; -1.73 in [19]. Further, the z-score in experiment [20] was -0.227 (inactive). The molecule further gave a composite z-score in experiment [2] of 0.437.

Turning to `CCCC[C@@H](O)C1=C(COC)Cn2c(=O)n(-c3ccccc3)c(=O)n2[C@H]1CO`, the z-score is 4.01 (inactive) in experiment [1]; -0.0913 (inactive) in experiment [3]; -0.696 (inactive) in experiment [4]; -0.304 (inactive) in [5]; -2.74 (inactive) in experiment [6]; 1.9 in experiment [7]. Further, the z-score is -1.55 (inactive) in experiment [8]; 0.208 (inactive) in [9]; 0.716 in experiment [10]; 0.281 in experiment [11]; 0.122 in experiment [12]; 0.166 in experiment [13]. Besides, the z-score in [14] is 0.103; in experiment [15], 0.337; in experiment [16] it was 0.376; in [17], -0.301 (inactive); in experiment [18], -0.197; in experiment [19] it was 0.794. The z-score in experiment [20] was -0.783 (inactive). Besides, the composite z-score in experiment [2] is -0.224.

For the molecule `CCCC=C(CCC)[C@@H](NS(=O)(=O)c1ccc(Cl)cc1)c1ccccc1`, the z-score is -2.04 (inactive) in experiment [1]; 1.02 (inactive) in [3]; 0.1 (inactive) in experiment [4]; 1.16 (inactive) in experiment [5]; 0.814 (inactive) in experiment [6]; 0.717 in experiment [7]. In addition, the z-score was -1.64 (inactive) in experiment [8]; -3.24 (inactive) in experiment [9]; 1.59 in [10]; -1.61 in experiment [11]; -0.224 in [12]; -1.42 in [13]. In addition, the z-score in experiment [14] was -1.18; in experiment [15], -3.77; in experiment [16], -3.69; in [17], 0.0744 (inactive); in experiment [18], -0.372; in experiment [19], -0.676. Further, the z-score in [20] was 2.17 (inactive). In experiment [2], this molecule returned a composite z-score of 0.345.

Take `COC(=O)Cn1c(C(=O)N(C)C)cc2c1C[C@H]1CN(C(=O)c3ccccc3)[C@@](Cc3ccc(OC)cc3)(C(=O)OC)[C@@H]21`: the z-score in [1] is -1.35 (inactive); in experiment [3] it was 2.81 (inactive); in experiment [4], 0.765 (inactive); in experiment [5], 1.04 (inactive); in experiment [6] it was 0.765 (inactive); in experiment [7], -0.62. Further, the z-score in experiment [8] is 0.494 (inactive); in [9], -0.539 (inactive); in [10] it was 0.813; in experiment [11], -0.199; in [12], -0.714; in experiment [13], 0.496. Also, the z-score in experiment [14] was 0.611; in experiment [15] it was -0.734; in experiment [16], 3.44; in experiment [17] it was -0.881 (inactive); in experiment [18] it was -0.329; in [19] it was -1.36. The z-score in [20] is -0.31 (inactive). Moreover, in [2], the composite z-score stood at 0.546.

Consider `C[C@@H](OCc1ccccc1)C1NC(=O)[C@@]23C(=O)N[C@@H](Cc4ccccc4)C2[C@H](C)[C@@]2(C)O[C@H]2C3/C=C/C/C=C\CNC(=O)[C@H](Cc2ccccc2)NC1=O` (stereo not given in full), for which the z-score in [1] was 0.725 (inactive); in experiment [3], 1.18 (inactive); in experiment [4] it was 0.012 (inactive); in [5], 0.526 (inactive); in experiment [6], 0.156 (inactive); in [7] it was 0.858. Besides, the z-score in [8] is 0.487 (inactive); in experiment [9], 0.924 (inactive); in [10], 0.349; in [11], 0.247; in [12], 0.854; in experiment [13] it was 0.235. For the same molecule, the z-score was -1.42 in experiment [14]; -2.1 in experiment [15]; 0.637 in experiment [16]; -0.355 (inactive) in [17]; -0.497 in [18]; 0.546 in experiment [19]. The z-score in [20] is -0.792 (inactive). For the same molecule, the composite z-score in experiment [2] was -0.0544.
